# Bioassay records (PubChem)
# In the library only some 3.6% were active in any assay of this set; here they are far more common.
# AmpC detergent = AmpC beta-lactamase inhibition with detergent present | P00811 | AmpC hydrolysis of nitrocefin, absorbance 480 nm, 0.01% Triton | Potency, µM (doses to about 114 µM), without a hit: at the highest dose activity change, negative = inhibition, hits mostly inhibitors | 0.041% of 370,000 active | AID 485294;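 note: 0% = no-compound wells and -100% = no-enzyme wells; nearly all actives have a fitted effect of over 25% in size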
# Target sequence (P00811 whole entry, looked up): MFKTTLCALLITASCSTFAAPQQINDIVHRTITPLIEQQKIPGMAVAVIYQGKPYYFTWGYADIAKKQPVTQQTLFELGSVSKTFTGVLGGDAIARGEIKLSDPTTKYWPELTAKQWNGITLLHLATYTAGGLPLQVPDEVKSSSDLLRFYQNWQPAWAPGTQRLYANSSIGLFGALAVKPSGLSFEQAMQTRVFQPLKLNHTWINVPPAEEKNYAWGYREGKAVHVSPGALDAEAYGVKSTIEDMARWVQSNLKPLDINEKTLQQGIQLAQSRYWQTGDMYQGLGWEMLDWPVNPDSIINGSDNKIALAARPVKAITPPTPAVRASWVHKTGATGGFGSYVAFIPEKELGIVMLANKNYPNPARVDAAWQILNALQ
#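 AmpC (5.3 nM in the dispensed reagent) in 20 mM phosphate pH 7.0 with 0.01% (detergent screen) or 0.0001% Triton X-100 was preincubated with compounds for 15 min at room temperature. Nitrocefin was then added from an 800 uM solution, and hydrolysis was followed at 480 nm.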
# AmpC no deterg = blocks E. coli AmpC beta-lactamase in detergent-free assay; P00811; AmpC nitrocefin hydrolysis, absorbance 480 nm, 0.0001% Triton; Potency, µM (doses to about 57.1 µM), inactives show top-dose activity change, negative = inhibition, usual class: inhibitors; 0.52% of 330,000 active;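 note: plate controls were no compound for no effect and no enzyme for full effect; nearly all actives have a fitted effect of over 20% in size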
#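 AmpC (5.3 nM in the dispensed reagent) in 20 mM phosphate pH 7.0 with 0.01% (detergent screen) or 0.0001% Triton X-100 was preincubated with compounds for 15 min at room temperature. Nitrocefin was then added from an 800 uM solution, and hydrolysis was followed at 480 nm.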
# Sm TGR block = S. mansoni TGR enzyme inhibition. Potency, µM (series often up to 114 µM), for the others: top-dose activity change, negative = inhibition, hits mostly inhibitors. purified TGR, DTNB reduction, TNB absorbance 405 nm. Q962Y6. 3% of 360,000 active; note: nearly all actives have a fitted effect of over 60% in size
#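 Kinetic colorimetric format: TGR-catalysed, NADPH-driven DTNB reduction monitored via TNB absorbance. Enzyme dispensed at 20 nM; compound exposure 15 min at room temperature before reaction start.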
# FBPA Giardia inh = blocks Giardia fructose-bisphosphate aldolase activity; 0.71% of 290,000 active; purified Giardia FBPA; A8B2U2; AID 2451; Potency, µM (doses to about 59.6 µM), for the others: at the highest dose activity, negative = inhibition, hits mostly inhibitors; note: nearly all actives have a fitted effect of over 55% in size
# Target sequence (A8B2U2 whole entry, looked up): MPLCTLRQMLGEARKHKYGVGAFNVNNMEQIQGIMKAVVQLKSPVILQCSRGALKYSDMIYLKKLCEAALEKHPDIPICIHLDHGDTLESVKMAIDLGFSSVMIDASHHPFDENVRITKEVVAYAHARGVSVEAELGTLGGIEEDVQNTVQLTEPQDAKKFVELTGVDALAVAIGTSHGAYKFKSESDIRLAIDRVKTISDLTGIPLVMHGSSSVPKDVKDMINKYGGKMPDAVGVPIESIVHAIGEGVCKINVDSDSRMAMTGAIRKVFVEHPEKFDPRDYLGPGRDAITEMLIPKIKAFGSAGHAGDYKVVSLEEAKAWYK
#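 Giardia FBPA (40 nM reagent) was preincubated 10 min at RT with compound (up to 57.5 uM final), then substrate plus GAPDH/TPI/NAD/arsenate coupling system with diaphorase/resazurin was added; resorufin fluorescence (525/598 nm) was read after 20 min.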
# Starred values were filed as active, the others as inactive; u = inconclusive; x = not tested or not shown; [ ] = another dose, or the depositor's remark. Calls come from the whole dose curve; as a rule, active = well fitted curve in the direction sought with a large enough effect; inconclusive = small, poorly fitted or top-dose-only effect, or another doubt; inactive = no such curve, though single readings can be large; an effect the other way counts as inactive or inconclusive. Unless noted, % is set by controls: 0 for no effect and ±100 for the full control effect; potency is the fitted concentration of half-maximal effect.
SMILES,AmpC detergent,AmpC no deterg,Sm TGR block,FBPA Giardia inh
CCC(C(=O)NN1C(=O)c2ccccc2C1=O)c1ccccc1 (stereo not given),-15.7%,-18.2%,2.4%,1.7%
O=C(O)c1ccc2cccnc2n1,-1.8%,-12.3%,31.6µM*,5.61µM*
O=C(NCCNC(=O)c1ccc(Cl)cc1Cl)c1cnccn1,-10.8%,-13.9%,15.8%,1.3%
O=C(COC(=O)/C=C/c1ccco1)NCc1ccccc1Cl,-20.8%,-8.5%[11.4 µM],17.8µM*,-8.1%
Nc1c(C(=O)Nc2ccc(F)cc2)sc2nc(-c3ccco3)ccc12,-1.8%,u,u,-9.3%
CCOC(=O)c1c(C)[nH]c(C)c1S(=O)(=O)N1CCN(c2ccc(Cl)cc2)CC1,6.5%,x,0.8%,x
Cc1ccc(NC(=O)CCSc2nc(-c3ccco3)cc(C(F)(F)F)n2)cc1F,26.6%,x,21.4%,x
CCOC(=O)c1c(NC(=O)CCCOc2ccc(Cl)cc2)sc2c1CCC2,0.7%,x,6.7%,x
O=[N+]([O-])c1c(NCCCO)cc(SCc2ccco2)c2nonc12,u,-11.7%,3.16µM*,u
CCc1ccc(S(=O)(=O)/N=C2\C=C(Nc3ccc(O)cc3)C(=O)c3ccccc32)cc1,-14.4%,-34.6%,-21.6%,1.41µM*
CN1CCC/C1=C1/C(=O)N(c2ccccc2)N=C1NC(=O)Nc1cccc(Cl)c1,-0.3%,37.0%,9.8%,1.2%
CC(NC(=O)c1cccc(OC2CCN(C3CCN(C)CC3)CC2)c1)c1ccccc1 (stereo not given),4.0%,19.0%,14.1µM*,x
CCOC(=O)c1c(-c2ccc(C)o2)csc1NC(=O)CSc1nncs1,-11.8%,-10.5%,4.47µM*,-18.5%
COc1cc(/C=C/C(=O)c2ccc([N+](=O)[O-])o2)ccc1O,-4.2%,-11.1%,3.16µM*,x
O=C(c1ccccc1C(=O)N1CCN(c2ccccc2)CC1)N1CCN(c2ccccc2)CC1,0.4%,107.2%,7.8%,-7.1%
CC(=O)Nc1ccc(C)cc1,-5.8%,-6.5%,0.0%,x
Cc1ccc(N(CC(=O)NCc2ccccc2)C(=O)CCC(=O)Nc2ccccn2)cc1C,-4.5%,41.3%,-8.8%,0.1%
COc1cccc(C(=O)NCC(=O)N2CCC3(CC2)NCCc2[nH]cnc23)c1OC,1.7%,4.6%,-27.3%,x
COC(=O)c1ccc2c(=O)n(CCCCCC(=O)NCCc3ccccc3)c(=O)[nH]c2c1,4.9%,x,-3.3%,x
Cc1cc(C(F)(F)F)nc(SCc2ccc(C(=O)O)o2)n1,-9.4%,-30.1%,14.1µM*,10.9%
COc1ccc(CCNc2oc(-c3ccccc3OC)nc2C#N)cc1,u,-2.9%,14.1µM*,-4.9%
Cc1ccccc1OCc1nc(-c2cccnc2)no1,-2.9%,-17.6%,39.8µM*,-6.5%
O=C1/C(=C/c2ccc([N+](=O)[O-])cc2)C=C(c2ccccc2)N1c1ccccc1,-1.0%,-28.7%,0.0%,3.0%
CCN(CC)C(=O)C(=O)N/N=C/c1ccc(F)cc1,-0.6%,0.5%,-3.2%,1.3%
COC(=O)c1scc(C#N)c1N/N=C(\C#N)S(=O)(=O)c1ccc(Cl)cc1,5.2%,-27.4%,31.6µM*,16.9%
SMILES,AmpC detergent,AmpC no deterg,Sm TGR block,FBPA Giardia inh
O=C(Oc1ccc(=O)n(-c2ccccc2)n1)c1cccc(Cl)c1,u,-13.6%,15.8µM*,2.6%
COCCCN1C(=O)c2ccc(C(=O)NCc3ccco3)cc2C1=O,u,-11.1%,28.2µM*,-0.3%
Cc1ccccc1NS(=O)(=O)c1ccc(NS(=O)(=O)c2cccs2)cc1,5.9%,-29.5%,7.8%,8.1%
O=C(CC1Nc2c3ccccc3nc(=S)n2C1=O)NC1CCCCC1 (stereo not given),-8.1%,-7.6%,6.6%,-20.7%
c1ccc(C2Nc3cccc4cccc(c34)N2)cc1,1.7%,-20.3%,8.91µM*,u
O=C(O)c1ccccn1,u,-6.9%,-2.4%,x
COCCCn1c2nc3ccccc3nc2c2c(=O)n(Cc3ccc(Cl)cc3)cnc21,u,-13.8%,0.8%,4.0%
CSc1ccccc1NC(=O)COC(=O)c1ccc(-n2nc(C)cc2C)cc1,x,-1.0%,x,x
CSc1ccccc1NC(=O)COC(=O)/C=C/c1ccco1,x,-14.7%,x,x
CCOC(=O)c1c(-c2ccco2)csc1NC(=O)COC(=O)c1cnccn1,0.0%,45.5%,7.94µM*,x
CCCCC1=CC2=CC(=O)C(C)(OC(=O)C3CCCC3)C(=O)C2=CO1 (stereo not given),-0.5%,-58.9%,39.8µM*,u
Cc1ccc(-c2cc(C(=O)OCC(=O)N(C)C3CCS(=O)(=O)C3)c3ccccc3n2)o1 (stereo not given),0.1%,103.5%,14.1µM*,-17.9%
Cc1ccc(C(=O)Nc2ccccc2N2CCCC2)s1,u,-43.6%,-35.0%,x
O=c1[nH]n(-c2ccc(Cl)cc2)c(=O)c(Cl)c1Cl,0.1%,-29.0%,7.08µM*,-19.1%
c1ccc(C2=NN(c3ccccc3)CC2)cc1,5.7%,-33.4%,5.01µM*,-2.5%
Cc1ccc(NC(=O)CN2CCCCCC2)cc1[N+](=O)[O-],0.9%,-1.3%,6.9%,3.2%
CC(C)[C@H](NC(=O)c1ccccc1F)C(=O)NC1CCCCCCC1,x,-17.9%,x,x
Cc1cccc(CSc2nc3c(cc2C#N)CN(C)CC3)c1,-2.0%,79.0%,-30.7%,-1.3%
CCOC(=O)C1CCCN(C(=O)c2ccc(S(=O)(=O)NCc3ccco3)cc2)C1 (stereo not given),u,-0.6%,25.1µM*,x
COc1ccc(C2CC(=O)c3cnc(NC(=O)c4ccco4)nc3C2)cc1 (stereo not given),0.9%,27.7%,-14.5%,x
Cc1cc(C)cc(NC(=O)N2CCN(S(C)(=O)=O)CC2)c1,-9.5%,3.0%[2.29 µM],-6.6%,3.8%
Cc1ccccc1NC(=O)CC1SC(=O)N(c2ccccc2)C1=O (stereo not given),2.6%,-22.4%,5.01µM*,-11.3%
O=C(NCc1ccco1)c1cccc(NC(=O)c2ccco2)c1,-2.7%,-29.1%,44.7µM*,-1.1%
CCN(CC)c1ccc(S(=O)(=O)Nc2cc(Cl)ccc2Cl)cc1NC(=S)NC(=O)C1CCCC1,u,25.1µM*,-1.4%,-2.0%
CCOC(=O)C1=C(C)OC(N)=C(C#N)C1c1cc(SCC)oc1C (stereo not given),3.4%,-14.1%,44.7µM*,-22.4%
SMILES,AmpC detergent,AmpC no deterg,Sm TGR block,FBPA Giardia inh
N#CC1=C(SCC(=O)NCc2ccccc2)NC(=O)CC1c1ccco1 (stereo not given),1.7%,u,39.8µM*,0.0%
OCCNc1nc(-c2ccccc2)nc2c1oc1ccccc12,-9.3%,-7.2%,-1.8%,-7.4%
Cc1ccccc1OCCN1C(=O)C(=O)c2cccc(C)c21,-14.8%,-20.5%,-5.4%,-4.8%
CCOC(=O)c1c(-c2ccc(C)o2)csc1NC(=O)CN1CCN(CC)CC1,u,45.5%,50.1µM*,-5.3%
CNc1oc(-c2cccs2)nc1S(=O)(=O)c1ccccc1,-0.4%,-11.4%,-17.9%,1.2%
COc1ccc(C2=NO[C@@H]3C(=O)N(c4ccc5c(c4)OCCO5)C(=O)[C@H]23)cc1OC,u,-17.0%,44.7µM*,-29.7%
